PubChem BioAssay
Activity calls are given as the source filed them.

Columns and labels:
[1] = compounds binding Alexa647 anti-His antibody – biochemical, small-molecule microarray, 635 nm fluorescence, artefact control for SMM control protein annotation, primary screen (AID 1128); details: higher = more signal;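 further: score merges feature fluorescence with signal-to-noise for each printed compound spot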
[2] = system: Human papillomavirus type 1a E7 protein (residues 1-88); assay: HPV1a E7 small-molecule binders, primary screen, biochemical, small-molecule microarray, residues 1-88, 635 nm (AID 1129); details: small-molecule microarray binding, fluorescence 635 nm; higher = more signal
[3] = molecular target: Focal adhesion kinase 1 (Homo sapiens) (UniProt Q05397); assay: PTK2 protein binding on printed compound slides – biochemical, small-molecule microarray, 635/667 nm fluorescence, BSA, DTT, primary screen (AID 1130); details: 635 nm fluorescence, higher = more signal;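 further: composite of spot emission at 667 nm and signal to noise over triplicate slides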
Chain of Focal adhesion kinase 1 (Homo sapiens) (Q05397 whole entry, looked up): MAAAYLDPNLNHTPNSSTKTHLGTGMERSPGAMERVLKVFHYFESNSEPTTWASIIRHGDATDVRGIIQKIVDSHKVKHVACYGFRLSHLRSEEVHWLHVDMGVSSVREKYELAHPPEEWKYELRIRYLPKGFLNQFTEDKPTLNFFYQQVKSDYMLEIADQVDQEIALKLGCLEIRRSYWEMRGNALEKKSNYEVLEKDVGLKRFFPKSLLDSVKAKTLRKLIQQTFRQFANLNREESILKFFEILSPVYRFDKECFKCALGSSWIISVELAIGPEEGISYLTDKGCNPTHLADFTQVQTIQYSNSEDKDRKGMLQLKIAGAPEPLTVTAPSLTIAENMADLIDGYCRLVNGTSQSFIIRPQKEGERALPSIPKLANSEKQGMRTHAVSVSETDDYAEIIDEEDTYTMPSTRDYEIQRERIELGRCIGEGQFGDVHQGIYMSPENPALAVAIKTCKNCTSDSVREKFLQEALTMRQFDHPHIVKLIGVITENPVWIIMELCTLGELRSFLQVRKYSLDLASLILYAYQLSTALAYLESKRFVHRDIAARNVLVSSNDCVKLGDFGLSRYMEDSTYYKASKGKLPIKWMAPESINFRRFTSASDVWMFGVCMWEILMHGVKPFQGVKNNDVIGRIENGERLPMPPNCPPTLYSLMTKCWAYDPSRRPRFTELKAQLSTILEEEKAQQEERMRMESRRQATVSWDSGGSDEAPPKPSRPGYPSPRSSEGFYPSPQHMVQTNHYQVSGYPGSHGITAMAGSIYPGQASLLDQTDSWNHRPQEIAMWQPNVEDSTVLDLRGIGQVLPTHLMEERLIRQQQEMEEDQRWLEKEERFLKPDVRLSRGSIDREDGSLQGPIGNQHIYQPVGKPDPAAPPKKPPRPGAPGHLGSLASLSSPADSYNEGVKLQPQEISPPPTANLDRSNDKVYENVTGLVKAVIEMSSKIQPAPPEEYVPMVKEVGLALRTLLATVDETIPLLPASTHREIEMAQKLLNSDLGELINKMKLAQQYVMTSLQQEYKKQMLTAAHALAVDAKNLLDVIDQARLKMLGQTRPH

[4] = system: Fibrinogen (Alexa647-labelled); assay: Alexa647-fibrinogen binding to printed small molecules – biochemical, small-molecule microarray, 635/667 nm fluorescence, artefact control for SMM control-protein annotation, profiling panel (AID 1131); details: fibrinogen-A647 binding fluorescence, higher = more signal;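 further: z-score merges 667 nm fluorescence with per-spot signal-to-noise over triplicate slides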
[5] = molecular target: Follistatin (Homo sapiens) (UniProt P19883); assay: FST protein binding to printed compounds – biochemical, small-molecule microarray, 635/667 nm fluorescence, primary screen (AID 1132); details: 635 nm fluorescence, higher = more signal
Chain of Follistatin (Homo sapiens) (P19883 whole entry, looked up): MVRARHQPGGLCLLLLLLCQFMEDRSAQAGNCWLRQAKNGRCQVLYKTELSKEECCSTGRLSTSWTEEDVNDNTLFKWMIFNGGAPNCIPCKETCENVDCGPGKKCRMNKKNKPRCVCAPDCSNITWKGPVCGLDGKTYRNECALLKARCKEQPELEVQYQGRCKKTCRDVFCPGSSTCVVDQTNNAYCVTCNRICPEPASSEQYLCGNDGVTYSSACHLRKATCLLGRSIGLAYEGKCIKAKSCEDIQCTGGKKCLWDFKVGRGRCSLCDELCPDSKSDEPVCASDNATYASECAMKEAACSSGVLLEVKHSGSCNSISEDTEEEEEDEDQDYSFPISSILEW

[6] = molecular target: Fibroblast growth factor 2 (Homo sapiens) (UniProt P09038); assay: basic fibroblast growth factor binding to printed compounds – biochemical, small-molecule microarray, 635/667 nm fluorescence, primary screen (AID 1133); details: FGF2, fluorescence 635/667, higher = more signal
Chain of Fibroblast growth factor 2 (Homo sapiens) (P09038 whole entry, looked up): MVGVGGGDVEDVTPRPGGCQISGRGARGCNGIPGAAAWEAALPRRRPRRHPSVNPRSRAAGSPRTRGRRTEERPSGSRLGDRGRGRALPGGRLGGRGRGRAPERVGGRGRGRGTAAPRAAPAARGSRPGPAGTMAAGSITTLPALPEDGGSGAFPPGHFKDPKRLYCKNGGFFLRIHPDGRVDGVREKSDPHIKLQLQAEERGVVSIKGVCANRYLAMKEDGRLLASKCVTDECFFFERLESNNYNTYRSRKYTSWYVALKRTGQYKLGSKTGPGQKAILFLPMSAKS

[7] = JC-1 mitochondrial potential readout, lung cancer cells – cell-based, A549, JC-1 fluorescence, basal, 24 h, 100 nL, profiling panel (AID 1138); details: higher = more signal;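 further: A549 lung adenocarcinoma cells under basal conditions with no added stimulus; test concentration not given here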
Lefty1 = Lefty1 protein binding to printed compounds – biochemical, small-molecule microarray, 635/667 nm fluorescence, primary screen (AID 1139); details: fluorescence 635/667, higher = more signal
[8] = system: wheat germ agglutinin (Triticum aestivum), Alexa647-labelled; assay: Alexa647-WGA lectin binding to printed small molecules – biochemical, small-molecule microarray, 635/667 nm fluorescence, artefact control for SMM control-protein annotation, profiling panel (AID 1140); details: WGA-A647 binding, 635 nm fluorescence, higher = more signal;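 further: score merges 667 nm feature emission with signal to noise over triplicate slides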
[9] = molecular target: Luciferin 4-monooxygenase (Photinus pyralis) (UniProt P08659); assay: inhibition of purified Photinus pyralis luciferase – biochemical, luminescence, purified enzyme, 2006 set, primary screen (AID 1141); details: purified firefly luciferase, SteadyGlo luminescence, 30 min; higher = more signal, called active from +8 up or from −8 down;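 further: cell-free assay with purified firefly luciferase at 100 ng per well in PBS; test concentration not given here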
Chain of Luciferin 4-monooxygenase (Photinus pyralis) (P08659 whole entry, looked up): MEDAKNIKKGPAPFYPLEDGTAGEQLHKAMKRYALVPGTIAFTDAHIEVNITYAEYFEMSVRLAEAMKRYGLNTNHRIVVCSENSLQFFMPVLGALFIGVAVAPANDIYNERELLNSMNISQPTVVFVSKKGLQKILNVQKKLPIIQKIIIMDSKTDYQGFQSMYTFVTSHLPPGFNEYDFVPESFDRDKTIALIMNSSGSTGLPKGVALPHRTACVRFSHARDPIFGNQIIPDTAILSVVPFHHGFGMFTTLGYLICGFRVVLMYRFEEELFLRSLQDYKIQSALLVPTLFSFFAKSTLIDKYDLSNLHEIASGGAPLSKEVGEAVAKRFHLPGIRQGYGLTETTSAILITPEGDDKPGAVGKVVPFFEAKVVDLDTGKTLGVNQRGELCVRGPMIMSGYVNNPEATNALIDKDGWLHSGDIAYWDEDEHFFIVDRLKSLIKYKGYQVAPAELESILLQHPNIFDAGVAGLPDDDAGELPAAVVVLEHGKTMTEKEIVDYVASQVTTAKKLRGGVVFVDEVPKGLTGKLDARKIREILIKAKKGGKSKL

Q: Which composite z-score [1] does the source give for `O=C1C[C@@](C(=O)NCC(F)(F)F)(c2ccc([N+](=O)[O-])cc2)[C@@H](c2ccc(CO)cc2)N1CC12CC3CC(CC(C3)C1)C2` here?
A: 0.544

Q: And the composite z-score [2]?
A: 1.2

Q: What about the composite z-score [3] of the same compound?
A: 0.0423

Q: What about the composite z-score [4] of the same compound?
A: 0.348

Q: And the composite z-score [5]?
A: 1.5

Q: What about the composite z-score [6] of the same compound?
A: 1.78

Q: What about the z-score [7] of the same compound?
A: -0.598

Q: What about the composite z-score (Lefty1) of the same compound?
A: 0.634

Q: And the composite z-score [8]?
A: 0.732

Q: And the z-score [9]?
A: 0.28 (inactive)

Q: Which composite z-score [1] does the source give for `O=C1c2ccccc2[C@](Cc2ccccc2I)(C(=O)NC2CC2)[C@H](c2ccc(CO)cc2)N1Cc1ccccc1C(F)(F)F` here?
A: 0.0698

Q: And the composite z-score [2]?
A: 0.749

Q: What about the composite z-score [3] of the same compound?
A: -0.226

Q: And the composite z-score [4]?
A: 0.938

Q: And the composite z-score [5]?
A: 1.15

Q: And the composite z-score [6]?
A: 0.0532

Q: What about the z-score [7] of the same compound?
A: -0.254

Q: What about the composite z-score (Lefty1) of the same compound?
A: 1.26

Q: And the composite z-score [8]?
A: 1.15

Q: What about the z-score [9] of the same compound?
A: 0.0135 (inactive)

Q: For `CC(C)CNC(=O)[C@@]1(c2ccc([N+](=O)[O-])cc2)CC(=O)N(C2CCCCC2)[C@@H]1c1ccc(CO)cc1`, which composite z-score [1] is on record?
A: 1.91

Q: What about the composite z-score [2] of the same compound?
A: 1.23

Q: And the composite z-score [3]?
A: -0.0282

Q: And the composite z-score [4]?
A: 0.583

Q: What about the composite z-score [5] of the same compound?
A: 0.536

Q: What about the composite z-score [6] of the same compound?
A: 1.04

Q: What about the z-score [7] of the same compound?
A: 0.214

Q: What about the composite z-score (Lefty1) of the same compound?
A: -0.35

Q: And the composite z-score [8]?
A: 0.29

Q: And the z-score [9]?
A: -0.977 (inactive)

Q: Which composite z-score [1] does the source give for `NC(=O)N1C(=O)C2C(C1=O)C1C=C(CCCO)C2C(C2CC2)N1Cc1cccc(OC(F)(F)F)c1` (stereo not given) here?
A: 0.589

Q: What about the composite z-score [2] of the same compound?
A: 0.469

Q: What about the composite z-score [3] of the same compound?
A: -0.0719

Q: What about the composite z-score [4] of the same compound?
A: 0.948

Q: What about the composite z-score [5] of the same compound?
A: 0.173

Q: And the composite z-score [6]?
A: -0.314

Q: What about the z-score [7] of the same compound?
A: 0.541

Q: And the composite z-score (Lefty1)?
A: 0.341

Q: And the composite z-score [8]?
A: 0.94

Q: And the z-score [9]?
A: -1.4 (inactive)

Q: Which results are given for `CCOC(=O)C[C@H]1[C@H](OC(=O)c2ccccc2-c2ccccc2)[C@@H](NC(=O)c2ccc3ccccc3n2)c2cc(OCCCO)ccc2N1C(=O)c1ccccc1`?
A: composite z-score [1]: -0.0974; composite z-score [2]: 0.378; composite z-score [3]: 0.185; composite z-score [4]: 0.322; composite z-score [5]: 0.782; composite z-score [6]: 0.16; z-score [7]: 0.628; composite z-score (Lefty1): 0.634; composite z-score [8]: 0.857; z-score [9]: 0.272 (inactive)

Q: For `C=C(COC)C(=O)CC[C@H](OC(=O)c1cccnc1)c1ccc(CO)o1`, which composite z-score [1] is on record?
A: 0.784

Q: And the composite z-score [2]?
A: 0.113

Q: What about the composite z-score [3] of the same compound?
A: -0.163

Q: What about the composite z-score [4] of the same compound?
A: 0.978

Q: What about the composite z-score [5] of the same compound?
A: 1.34

Q: What about the composite z-score [6] of the same compound?
A: 1.26

Q: What about the z-score [7] of the same compound?
A: -0.595

Q: And the composite z-score (Lefty1)?
A: 1.15

Q: What about the composite z-score [8] of the same compound?
A: 0.264

Q: And the z-score [9]?
A: -0.721 (inactive)

Q: With `COC(=O)[C@@]1(Cc2ccc(OC)cc2)[C@H]2c3cc(C(=O)N4CCCC4)n(Cc4ccc(S(C)(=O)=O)cc4)c3C[C@H]2CN1C(=O)c1ccccc1` as the compound, how does the composite z-score [1] read?
A: 0.486

Q: What about the composite z-score [2] of the same compound?
A: 1.26

Q: What about the composite z-score [3] of the same compound?
A: 0.721

Q: And the composite z-score [4]?
A: 0.996

Q: What about the composite z-score [5] of the same compound?
A: 0.0078

Q: And the composite z-score [6]?
A: -0.184

Q: What about the z-score [7] of the same compound?
A: 1.26

Q: What about the composite z-score (Lefty1) of the same compound?
A: -0.0956

Q: And the composite z-score [8]?
A: 0.479

Q: And the z-score [9]?
A: 0.922 (inactive)

Q: What does the source list for `O=C1OCCC=C[C@H]2OC34C=CCN(c5ccc(Cl)cc5)C(=O)[C@H]3N(CCCCCCO)C(=O)[C@@H]4C12` (stereo not given in full)?
A: composite z-score [1]: -0.6; composite z-score [2]: -0.611; composite z-score [3]: -0.469; composite z-score [4]: -1.17; composite z-score [5]: -0.841; composite z-score [6]: -1.12; z-score [7]: 2.21; composite z-score (Lefty1): -0.831; composite z-score [8]: -0.533; z-score [9]: -1.65 (inactive)

Q: Which results are given for `Cc1ccc(S[C@]2(C(=O)NC(C)C)CC(=O)N(C(C)C)[C@@H]2c2ccc(CO)cc2I)cc1`?
A: composite z-score [1]: -0.893; composite z-score [2]: -0.0049; composite z-score [3]: 1.58; composite z-score [4]: 0.351; composite z-score [5]: -0.077; composite z-score [6]: -0.471; z-score [7]: 1.28; composite z-score (Lefty1): -0.18; composite z-score [8]: 0.169; z-score [9]: 1.11 (inactive)

Q: Which composite z-score [1] does the source give for `COC(=O)C1=CC(CCCO)=CC(c2ccc(CN3CCCC3)cc2)N(Cc2cc3c(cc2Br)OCO3)C=C1C(=O)OC` (stereo not given) here?
A: 0.676

Q: What about the composite z-score [2] of the same compound?
A: 1.22

Q: What about the composite z-score [3] of the same compound?
A: 0.473

Q: What about the composite z-score [4] of the same compound?
A: 1.02

Q: And the composite z-score [5]?
A: 1.2

Q: And the composite z-score [6]?
A: 0.918

Q: And the z-score [7]?
A: 0.0526

Q: What about the composite z-score (Lefty1) of the same compound?
A: 0.514

Q: What about the composite z-score [8] of the same compound?
A: 1

Q: And the z-score [9]?
A: 0.197 (inactive)
